Results on 40 compounds are retold here after PubChem BioAssay (NCI).

About 83,000 compounds went through this panel and 20% of them were active in at least one assay; those are over-represented in the sample as a whole.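 Single-dose data. Exposure time 48 hours. Values below 10 considered active.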 A number with no mark means an inactive call. Activity calls are given as the source filed them.

The test system of this experiment is OVCAR-8 ovarian. The experiment is described as follows: NCI-60 one-dose screen, 48 h (100 = growth as untreated, 0 = no growth, -100 = all killed). As to conditions: 10 µM unless noted. How it is done:
Growth inhibition of the OVCAR-8 human tumor cell line is measured as a screen for anti-cancer activity. Cells are grown in 96 well plates and exposed to the test compound for 48 hours. Compounds are tested at a single concentration, which is 10^-5 M for most compounds. The reported endpoint is percent growth (GI% or GIPRCNT), where numbers from 0 - 100% represent growth inhibition, and numbers from -100% - 0 represent cell death. For example, a value of 40 represents 60% growth inhibition. A value of 0 means no net growth occurred over the course of the experiment. A value of -40 indicates 40% of cells at the beginning of the experiment died by the end of the experiment. A value of -100 means all cells are dead at the end of the experiment.
NCI-60 Human Tumor Cell Lines Screen was performed using the standard one-dose NCI protocol, which is described in more detail at https://dtp.cancer.gov/discovery_development/nci-60/default.htm.
Compounds with GIPRCNT values below 10 were considered active. Activity score was based on GIPRCNT using the following formula: […]
Score is 0 for GIPRCNT values of 100 or above, 50 for GIPRCNT values of 0, and 100 for GIPRCNT values of -100.
With `Cc1ccc(NC(=S)NNC(=S)NNc2ccccc2)cc1C`, the growth was 98.2%.
`CNC(=O)c1c(NC(=O)c2ccc(C(F)(F)F)cc2)sc2c1CCC(=O)C2`: the growth was 14%.
Take `CC(=O)[C@@H]1CCC=C2CC[C@]3(C)[C@@H](CC[C@@H]4[C@@]5(C)CCCNC(C)(C)[C@@H]5CC[C@]43C)[C@H]21`: the growth is -84.4% (active).
As to `CC(C)OC(=O)c1ccc2[nH]c(O)c(C(=Nc3ccc(N(C)C(=O)CN4CCN(C)CC4)cc3)c3ccccc3)c2c1`, the growth is -37.4% (active).
On to `COC(C(=O)[C@@H](O)[C@@H](C)O)[C@@H]1Cc2cc3cc(O[C@H]4C[C@@H](O[C@H]5C[C@@H](O)[C@H](O)C(C)O5)[C@H](O)C(C)O4)c(C)c(O)c3c(O)c2C(=O)[C@H]1O[C@H]1C[C@@H](O[C@H]2C[C@@H](O[C@H]3C[C@@H](O)[C@H](OC)C(C)O3)[C@@H](O)C(C)O2)[C@H](O)C(C)O1` (stereo not given in full), for which the growth is 7.56% (active).
With `Cc1c(-n2nnc(-c3nc4ccccc4s3)c2N)c(=O)n(-c2ccccc2)n1C` the figure was 102%.
On to `O=S(=O)(NCCNc1nccc(-c2c(-c3cccc(F)c3)nc3occn23)n1)c1ccc(Br)cc1`, for which the growth is 80.2%.
With `O=c1oc2c(cnc3ccccc32)cc1-c1ccsc1` the figure was 94.6%.
As for `CN(C)CCCC1(c2ccc(F)cc2)OCc2cc(-c3cccc4[nH]ccc34)ccc21` (stereo not given), the growth was 20.5%.
In the case of `CCOC(=O)C#Cc1c(C(=O)OCC)nnn1[C@@H]1O[C@H](CO)[C@H]2OC3(CCCCC3)O[C@H]21`, the growth was 95.3%.
For `CN1CCN(Cc2ccc(NC(=O)c3cncc(C#Cc4cnc(N)c5ccccc45)c3)cc2C(F)(F)F)CC1`, the growth is -82.5% (active).
Take `O=C1NCCC12CCN(c1c(Cl)cncc1-c1ccc(O)cc1)CC2`: the growth was 89.1%.
Consider `COC1=CC(c2ccc[nH]2)=N/C1=C\c1[nH]c(C)c(C(=O)OCc2ccccc2)c1C`, for which the growth is -26.6% (active).
With `CSc1nc2sc3c(c2c(=O)n1-c1ccc([N+](=O)[O-])cc1)CCCCC3`, the growth is 73%.
Regarding `COc1ccc(C/C(C)=C(/c2ccc(OCCN3CCCCC3)cc2)c2ccc(OC(=O)NCc3ccccc3)cc2)cc1`, the growth is -83.5% (active).
With `O=c1oc2ccc([N+](=O)[O-])cc2cc1Br` the figure was 100%; with `CNC(=O)c1cc(Oc2ccc3c(c2)sc2nc(-c4cc(OC)c(OC)c(OC)c4)cn23)ccn1`, 49.1%.
Consider `CC(C)n1cnc2c(=S)nc[nH]c21`, for which the growth was 109%.
`COCCn1cc(-c2nc(-c3cc4cccnc4n3CCOC)cs2)c2cc(OC)ccc21`: the growth is 61.1%.
With `COc1ccc2[nH]cc(C(c3cc(F)cc(F)c3)c3c[nH]c4ccc(OC)cc34)c2c1` the figure was 87.2%; with `COc1ccc2cc(C(=O)c3coc4ccc(O)cc34)ccc2c1`, 106%; with `CCSc1nc(NC)c2cc(-c3ccc(C(F)(F)F)cc3)ccc2n1`, 102%.
Consider `Cc1cc2c(O)c(-c3cc(Cl)ccc3Cl)c3sc(=O)oc3c2cc1C`, for which the growth is 68.1%.
Consider `CCOc1ccc(NC(=O)CSc2oc(-c3ccccc3)nc2S(=O)(=O)c2ccc(F)cc2)cc1`, for which the growth was 49.5%.
Regarding `CN(C)CCCC1(c2ccc(F)cc2)OCc2cc(-c3cncc4ccccc34)ccc21` (stereo not given), the growth is 62.7%.
`COc1cc(CNS(=O)(=O)c2ccc(C)cc2)ccc1OCc1cn(-c2ccc(F)cc2)nn1`: the growth is 95.5%.
With `Clc1ccc(Nc2nnc(COc3ccccc3)c3ccccc23)cc1`, the growth was 5.02% (active).
Take `Oc1c(Cl)cc(Cl)c2ccc(Cn3cc(-c4cc(F)cc(F)c4)nn3)nc12`: the growth was 69.6%.
As for `CN(Cc1ccc(C(F)(F)F)cc1)CC(O)C(=O)Nc1ccc(Cl)cc1` (stereo not given), the growth was 6.23% (active).
`c1cnc2[nH]cc(-c3csc(-c4cn(CCCN5CCOCC5)c5ccccc45)n3)c2c1`: the growth is 62.4%.
Turning to `Cc1ccc(C2=Nc3c(N)ncnc3NC(c3ccc4c(c3)OCO4)C2)cc1` (stereo not given), the growth is 81%.
Consider `COc1cccc([C@H]2c3[nH]c4ccccc4c3C[C@H]3C(=O)N(CCCCCCC(=O)NO)CC(=O)N23)c1`, for which the growth was 65.6%.
To `OCc1cccc(-c2ccc3ncc(-c4nc(NC5CC5)ncc4F)n3c2)c1` belongs -2.83% (active); to `O=C(/C=C/c1cn(-c2ccccc2)nc1-c1ccc([N+](=O)[O-])cc1)c1ccc(Cl)cc1`, 38.1%.
To `COc1cc(CNC(=O)/C=C/C=C/c2ccc3c(c2)OCO3)ccc1OCc1cn(-c2ccc(C)c(C)c2)nn1` belongs 71.3%.
On to `CCn1c(=S)sc2c(Nc3ccc(F)cc3)nc(-c3cccnc3)nc21`, for which the growth is 43.7%.
To `COC(=O)c1c2c(c(C)[n+]([O-])c1C)C(=O)C=C(NCc1ccc(Br)cc1)C2=O` belongs 1.05% (active); to `Cc1ccc(-c2nc3nc(-c4ccc(F)cc4)nc(N4CCNCC4)c3o2)cc1`, -50.1% (active); to `Oc1c(Cl)cc(Cl)c2ccc(Cn3cc(-c4ccc(C(F)(F)F)cc4)nn3)nc12`, 70.7%.
Take `O=C1/C(=C/c2ccc(Cl)c(Cl)c2)CN(C(=O)C(Cl)Cl)C/C1=C\c1ccc(Cl)c(Cl)c1`: the growth was 0.621% (active).
